Results on one sequence are retold here after article PMC7862700, “An all-to-all approach to the identification of sequence-specific readers for epigenetic DNA modifications on cytosine”.

What all share (assay): DAPPL (digital affinity profiling via proximity ligation, sequencing); 10 mM Tris-HCl pH 7.5, 50 mM NaCl, 1 mM DTT, 4% glycerol, room temperature, 30 min; GST-TFs on glutathione beads, 16-mer random dsDNA library, 0.1% formaldehyde crosslink after washing; high values mean tight binding
Assay [1] has as its target T1, FEV (Homo sapiens, UniProt Q99581 1-238).
T1 sequence: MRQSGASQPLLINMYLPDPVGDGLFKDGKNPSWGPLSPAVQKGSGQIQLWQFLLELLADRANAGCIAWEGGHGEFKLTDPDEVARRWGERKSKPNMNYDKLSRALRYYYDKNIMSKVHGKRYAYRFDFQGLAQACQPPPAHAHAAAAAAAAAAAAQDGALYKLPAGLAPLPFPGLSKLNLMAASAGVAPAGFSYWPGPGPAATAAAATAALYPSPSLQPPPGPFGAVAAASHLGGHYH
Particulars: protein: recombinant; tags: N-terminal GST; dsDNA, one strand shown. The method in brief: (§1)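 Human transcription factors fused to GST were expressed in yeast, captured on glutathione beads, given DNA barcodes and pooled with a GST-only negative control. Pools were incubated with 200 nmole of a 16-mer random double-stranded DNA library in Tris/NaCl/DTT/glycerol buffer at room temperature for 30 min. They were then washed, crosslinked with 0.1% formaldehyde, proximity-ligated (BsaI/T4 ligase, 1 h, 37 °C), PCR-amplified and sequenced on an Illumina NextSeq500. Binding signal is each 6-mer's read frequency for a factor divided by its frequency for the GST control.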

Assay [2] concerns the target ETV5 (Homo sapiens, UniProt P41161 1-510). To be noted: protein: recombinant; tags: N-terminal GST; dsDNA, one strand shown. The method, boiled down:
as §1

The target in assay [3] is HSF1 (Homo sapiens, UniProt Q00613 1-529). To be noted: protein: recombinant; tags: N-terminal GST; chain copies: 3; dsDNA, one strand shown. The method, boiled down:
as §1

For assay [4], the target named is T2, SPIC (Homo sapiens, UniProt Q8N5J4 1-248).
T2 sequence: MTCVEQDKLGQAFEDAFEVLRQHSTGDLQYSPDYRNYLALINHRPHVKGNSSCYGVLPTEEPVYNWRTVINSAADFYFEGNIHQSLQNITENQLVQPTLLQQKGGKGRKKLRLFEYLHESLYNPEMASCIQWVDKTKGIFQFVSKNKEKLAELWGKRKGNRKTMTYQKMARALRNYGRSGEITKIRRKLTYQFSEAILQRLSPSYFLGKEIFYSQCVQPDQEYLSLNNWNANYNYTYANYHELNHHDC
Particulars: protein: recombinant; tags: N-terminal GST; dsDNA, one strand shown. The method, boiled down: as §1

Assay [5] concerns the target ELF4 (Homo sapiens, UniProt Q99607 1-663). To be noted: protein: recombinant; tags: N-terminal GST; dsDNA, one strand shown. The method in brief: as §1
Assay [6] concerns the target T3, ELK4 (Homo sapiens, UniProt P28324-2 1-405).
T3 sequence: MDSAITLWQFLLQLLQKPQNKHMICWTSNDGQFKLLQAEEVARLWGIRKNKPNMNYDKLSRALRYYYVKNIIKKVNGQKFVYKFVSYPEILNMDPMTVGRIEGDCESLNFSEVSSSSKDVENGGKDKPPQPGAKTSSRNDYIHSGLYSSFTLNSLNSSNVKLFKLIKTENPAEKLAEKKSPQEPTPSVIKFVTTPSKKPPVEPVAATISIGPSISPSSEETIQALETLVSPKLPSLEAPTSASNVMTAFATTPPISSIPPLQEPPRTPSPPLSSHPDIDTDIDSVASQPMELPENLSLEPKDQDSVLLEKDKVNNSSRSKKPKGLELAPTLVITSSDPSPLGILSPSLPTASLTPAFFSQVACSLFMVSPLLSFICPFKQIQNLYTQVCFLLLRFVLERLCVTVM
Particulars: protein: recombinant; tags: N-terminal GST; dsDNA, one strand shown. The method in brief:
as §1

Assay [7] deals with T4, ETV2 (Homo sapiens, UniProt O00321 1-342).
T4 sequence: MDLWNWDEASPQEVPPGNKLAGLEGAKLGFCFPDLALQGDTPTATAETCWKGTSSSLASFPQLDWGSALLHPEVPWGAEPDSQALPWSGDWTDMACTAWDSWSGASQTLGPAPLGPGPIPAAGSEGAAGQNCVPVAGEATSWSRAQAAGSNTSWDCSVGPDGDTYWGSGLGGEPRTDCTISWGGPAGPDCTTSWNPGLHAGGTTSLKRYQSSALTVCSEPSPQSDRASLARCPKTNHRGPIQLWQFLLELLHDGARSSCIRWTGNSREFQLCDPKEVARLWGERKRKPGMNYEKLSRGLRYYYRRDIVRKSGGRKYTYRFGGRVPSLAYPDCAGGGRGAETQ
Particulars: protein: recombinant; tags: N-terminal GST; dsDNA, one strand shown. The method in brief: as §1

Assay [8] deals with T5, ELF3 (Homo sapiens, UniProt P78545 1-371).
T5 sequence: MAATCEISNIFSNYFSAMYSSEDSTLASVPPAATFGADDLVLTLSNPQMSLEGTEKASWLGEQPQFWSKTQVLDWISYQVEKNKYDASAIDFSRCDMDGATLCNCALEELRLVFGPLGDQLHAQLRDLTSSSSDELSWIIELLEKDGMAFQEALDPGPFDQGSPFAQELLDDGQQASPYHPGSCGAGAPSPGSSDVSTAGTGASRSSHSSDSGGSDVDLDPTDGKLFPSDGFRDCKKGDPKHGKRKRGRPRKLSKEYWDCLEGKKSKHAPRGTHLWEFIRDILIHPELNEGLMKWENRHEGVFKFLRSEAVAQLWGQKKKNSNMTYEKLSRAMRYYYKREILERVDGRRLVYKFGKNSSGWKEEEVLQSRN
To be noted: protein: recombinant; tags: N-terminal GST; dsDNA, one strand shown. The method, boiled down:
as §1

Assay [9] addresses CRX (Homo sapiens, UniProt O43186 1-299). Particulars: protein: recombinant; tags: N-terminal GST; dsDNA, one strand shown. The method in brief: as §1
Assay [10] addresses ETV1 (Homo sapiens, UniProt P50549 1-477). To be noted: protein: recombinant; tags: N-terminal GST; dsDNA, one strand shown. The method, boiled down:
as §1

Assay [11] deals with T6, ERF (Homo sapiens, UniProt P50548 1-548).
T6 sequence: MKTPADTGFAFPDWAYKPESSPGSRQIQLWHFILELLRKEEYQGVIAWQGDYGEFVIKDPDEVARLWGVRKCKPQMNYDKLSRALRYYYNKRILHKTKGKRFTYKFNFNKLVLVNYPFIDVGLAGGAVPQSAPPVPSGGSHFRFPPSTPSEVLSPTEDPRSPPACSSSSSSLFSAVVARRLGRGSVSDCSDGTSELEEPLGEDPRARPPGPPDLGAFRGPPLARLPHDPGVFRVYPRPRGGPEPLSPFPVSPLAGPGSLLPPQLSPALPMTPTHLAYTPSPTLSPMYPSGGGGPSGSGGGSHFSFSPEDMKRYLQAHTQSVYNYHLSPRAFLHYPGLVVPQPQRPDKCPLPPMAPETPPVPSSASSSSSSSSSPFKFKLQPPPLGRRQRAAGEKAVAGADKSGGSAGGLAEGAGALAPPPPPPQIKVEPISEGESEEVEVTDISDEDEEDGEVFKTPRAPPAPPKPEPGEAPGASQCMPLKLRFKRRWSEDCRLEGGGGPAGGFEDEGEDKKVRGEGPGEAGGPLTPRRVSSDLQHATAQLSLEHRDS
Particulars: protein: recombinant; tags: N-terminal GST; dsDNA, one strand shown. The method, boiled down:
as §1

The target in assay [12] is T7, ETV3L (Homo sapiens, UniProt Q6ZN32 1-361).
T7 sequence: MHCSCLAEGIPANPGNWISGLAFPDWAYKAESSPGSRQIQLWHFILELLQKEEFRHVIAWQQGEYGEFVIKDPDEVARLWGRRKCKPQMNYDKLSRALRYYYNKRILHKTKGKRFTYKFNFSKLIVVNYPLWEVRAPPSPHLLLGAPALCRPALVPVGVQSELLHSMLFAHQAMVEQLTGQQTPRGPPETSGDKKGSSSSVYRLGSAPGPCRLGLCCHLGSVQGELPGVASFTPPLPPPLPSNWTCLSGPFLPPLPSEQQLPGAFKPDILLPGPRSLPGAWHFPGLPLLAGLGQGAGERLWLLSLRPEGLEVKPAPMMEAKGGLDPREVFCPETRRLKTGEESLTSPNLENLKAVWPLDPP
To be noted: protein: recombinant; tags: N-terminal GST; dsDNA, one strand shown. The method in brief:
as §1

Assay [13] addresses T8, ETS2 (Homo sapiens, UniProt P15036 1-469).
T8 sequence: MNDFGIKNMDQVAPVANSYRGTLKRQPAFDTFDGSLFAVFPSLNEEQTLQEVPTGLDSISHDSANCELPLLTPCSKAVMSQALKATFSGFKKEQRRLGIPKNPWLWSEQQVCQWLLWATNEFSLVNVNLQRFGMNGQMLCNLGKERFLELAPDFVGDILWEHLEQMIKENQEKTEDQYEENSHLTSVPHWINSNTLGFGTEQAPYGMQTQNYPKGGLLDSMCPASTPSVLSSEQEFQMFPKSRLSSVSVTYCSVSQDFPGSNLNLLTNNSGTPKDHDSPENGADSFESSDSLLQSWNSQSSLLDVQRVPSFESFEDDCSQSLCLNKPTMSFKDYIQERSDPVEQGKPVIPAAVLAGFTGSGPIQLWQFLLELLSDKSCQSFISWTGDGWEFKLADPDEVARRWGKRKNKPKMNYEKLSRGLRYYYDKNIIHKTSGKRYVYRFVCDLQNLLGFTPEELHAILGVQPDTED
Particulars: protein: recombinant; tags: N-terminal GST; dsDNA, one strand shown. The method, boiled down:
as §1

For assay [14], the target named is T9, SPDEF (Homo sapiens, UniProt O95238 1-335).
T9 sequence: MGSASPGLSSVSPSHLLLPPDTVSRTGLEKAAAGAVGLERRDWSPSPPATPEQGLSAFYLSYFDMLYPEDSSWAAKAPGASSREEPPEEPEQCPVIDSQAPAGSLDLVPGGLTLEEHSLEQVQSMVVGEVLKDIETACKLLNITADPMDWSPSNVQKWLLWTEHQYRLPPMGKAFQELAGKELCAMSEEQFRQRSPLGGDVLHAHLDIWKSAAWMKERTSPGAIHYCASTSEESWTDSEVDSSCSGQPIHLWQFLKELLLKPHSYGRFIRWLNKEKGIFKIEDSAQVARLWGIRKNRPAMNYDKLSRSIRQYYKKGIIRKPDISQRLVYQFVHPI
Particulars: protein: recombinant; tags: N-terminal GST; dsDNA, one strand shown. The method in brief:
as §1

For assay [15], the target named is T10, ETV7 (Homo sapiens, UniProt Q9Y603 1-341).
T10 sequence: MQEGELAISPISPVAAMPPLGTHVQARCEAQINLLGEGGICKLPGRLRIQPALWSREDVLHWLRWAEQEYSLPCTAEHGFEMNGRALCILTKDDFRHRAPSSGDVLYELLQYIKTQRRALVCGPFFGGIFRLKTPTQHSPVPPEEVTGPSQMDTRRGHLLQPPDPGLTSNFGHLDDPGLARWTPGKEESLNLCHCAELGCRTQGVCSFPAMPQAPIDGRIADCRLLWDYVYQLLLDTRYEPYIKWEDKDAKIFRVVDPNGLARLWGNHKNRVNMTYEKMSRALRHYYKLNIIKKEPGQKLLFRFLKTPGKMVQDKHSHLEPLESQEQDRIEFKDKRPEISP
To be noted: protein: recombinant; tags: N-terminal GST; dsDNA, one strand shown. The method in brief:
as §1

In assay [16] the target is T11, ELF5 (Homo sapiens, UniProt Q9UKW6-2 1-255).
T11 sequence: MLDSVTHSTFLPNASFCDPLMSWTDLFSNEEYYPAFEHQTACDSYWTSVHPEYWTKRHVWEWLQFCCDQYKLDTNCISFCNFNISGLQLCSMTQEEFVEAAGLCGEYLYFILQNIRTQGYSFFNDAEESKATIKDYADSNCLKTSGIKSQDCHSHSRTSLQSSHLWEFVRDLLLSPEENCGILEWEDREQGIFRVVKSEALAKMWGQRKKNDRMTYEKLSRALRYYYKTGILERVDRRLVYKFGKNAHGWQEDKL
Particulars: protein: recombinant; tags: N-terminal GST; dsDNA, one strand shown. The method, boiled down:
as §1

Assay [17] deals with T12, ETV3 (Homo sapiens, UniProt P41162-2 1-143).
T12 sequence: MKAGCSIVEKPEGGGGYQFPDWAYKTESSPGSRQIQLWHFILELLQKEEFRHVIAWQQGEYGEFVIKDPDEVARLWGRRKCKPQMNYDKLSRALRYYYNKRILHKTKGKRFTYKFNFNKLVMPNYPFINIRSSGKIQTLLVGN
Particulars: protein: recombinant; tags: N-terminal GST; dsDNA, one strand shown. The method in brief: as §1

For assay [18], the target named is ETV6 (Homo sapiens, UniProt P41212 1-452). Particulars: protein: recombinant; tags: N-terminal GST; dsDNA, one strand shown. The method in brief: as §1
Sequence of ETV6 (P41212 whole entry): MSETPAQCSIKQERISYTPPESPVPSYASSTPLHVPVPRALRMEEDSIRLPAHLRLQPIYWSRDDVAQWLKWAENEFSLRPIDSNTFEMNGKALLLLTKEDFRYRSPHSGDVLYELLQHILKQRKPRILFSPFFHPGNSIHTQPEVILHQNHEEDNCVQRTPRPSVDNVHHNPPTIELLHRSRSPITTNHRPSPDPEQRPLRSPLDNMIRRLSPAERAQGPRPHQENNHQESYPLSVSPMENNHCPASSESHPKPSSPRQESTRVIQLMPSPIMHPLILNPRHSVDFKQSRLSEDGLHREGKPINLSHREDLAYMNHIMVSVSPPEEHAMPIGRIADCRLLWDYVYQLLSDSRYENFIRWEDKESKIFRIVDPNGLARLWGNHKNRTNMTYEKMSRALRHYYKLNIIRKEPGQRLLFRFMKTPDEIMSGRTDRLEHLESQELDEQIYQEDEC

Sequence of HSF1 (Q00613 whole entry): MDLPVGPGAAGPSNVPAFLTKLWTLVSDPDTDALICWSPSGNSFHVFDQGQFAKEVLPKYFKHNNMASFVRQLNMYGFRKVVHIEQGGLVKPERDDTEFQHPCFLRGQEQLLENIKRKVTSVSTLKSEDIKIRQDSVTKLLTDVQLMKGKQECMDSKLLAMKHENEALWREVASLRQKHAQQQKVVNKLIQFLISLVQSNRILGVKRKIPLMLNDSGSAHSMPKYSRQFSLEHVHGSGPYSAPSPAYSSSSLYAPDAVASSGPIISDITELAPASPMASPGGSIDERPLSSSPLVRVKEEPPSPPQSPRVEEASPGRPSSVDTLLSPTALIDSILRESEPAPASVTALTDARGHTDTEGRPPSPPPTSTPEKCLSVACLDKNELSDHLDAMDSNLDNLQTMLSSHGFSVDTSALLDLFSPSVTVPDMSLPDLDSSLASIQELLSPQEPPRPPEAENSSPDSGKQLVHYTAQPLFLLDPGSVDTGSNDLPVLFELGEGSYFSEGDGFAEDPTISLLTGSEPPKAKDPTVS
Sequence of ETV5 (P41161 whole entry): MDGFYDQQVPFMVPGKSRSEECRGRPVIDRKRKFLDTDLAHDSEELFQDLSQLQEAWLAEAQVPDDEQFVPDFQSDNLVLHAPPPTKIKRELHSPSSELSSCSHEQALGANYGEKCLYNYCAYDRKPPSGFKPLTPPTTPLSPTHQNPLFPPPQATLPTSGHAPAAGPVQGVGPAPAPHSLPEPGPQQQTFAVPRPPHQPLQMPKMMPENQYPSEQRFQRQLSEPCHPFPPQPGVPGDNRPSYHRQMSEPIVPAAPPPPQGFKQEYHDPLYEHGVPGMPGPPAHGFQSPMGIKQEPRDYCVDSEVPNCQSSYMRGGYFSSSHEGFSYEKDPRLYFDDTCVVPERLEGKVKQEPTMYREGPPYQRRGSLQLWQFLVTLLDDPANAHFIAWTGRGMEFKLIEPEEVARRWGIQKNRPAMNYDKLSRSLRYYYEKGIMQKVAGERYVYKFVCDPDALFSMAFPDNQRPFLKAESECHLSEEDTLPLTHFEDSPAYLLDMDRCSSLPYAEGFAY
Sequence of ELF4 (Q99607 whole entry): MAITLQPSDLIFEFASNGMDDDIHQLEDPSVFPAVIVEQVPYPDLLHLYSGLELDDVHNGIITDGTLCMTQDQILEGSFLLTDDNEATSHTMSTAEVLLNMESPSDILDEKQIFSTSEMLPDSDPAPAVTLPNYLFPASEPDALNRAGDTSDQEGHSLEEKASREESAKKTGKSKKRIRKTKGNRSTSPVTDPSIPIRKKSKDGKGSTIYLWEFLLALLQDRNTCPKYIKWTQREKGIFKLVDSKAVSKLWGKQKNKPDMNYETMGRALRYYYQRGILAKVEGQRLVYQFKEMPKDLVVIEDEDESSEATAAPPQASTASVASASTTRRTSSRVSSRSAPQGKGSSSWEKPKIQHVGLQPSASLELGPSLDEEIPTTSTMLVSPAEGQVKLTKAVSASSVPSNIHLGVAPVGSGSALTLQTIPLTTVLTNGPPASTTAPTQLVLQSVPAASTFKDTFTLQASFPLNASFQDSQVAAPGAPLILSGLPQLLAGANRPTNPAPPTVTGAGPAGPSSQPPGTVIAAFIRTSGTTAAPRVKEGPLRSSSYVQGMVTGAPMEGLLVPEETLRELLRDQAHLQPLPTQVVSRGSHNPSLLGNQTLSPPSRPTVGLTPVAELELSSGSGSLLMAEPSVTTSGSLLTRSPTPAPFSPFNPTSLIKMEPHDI
Sequence of CRX (O43186 whole entry): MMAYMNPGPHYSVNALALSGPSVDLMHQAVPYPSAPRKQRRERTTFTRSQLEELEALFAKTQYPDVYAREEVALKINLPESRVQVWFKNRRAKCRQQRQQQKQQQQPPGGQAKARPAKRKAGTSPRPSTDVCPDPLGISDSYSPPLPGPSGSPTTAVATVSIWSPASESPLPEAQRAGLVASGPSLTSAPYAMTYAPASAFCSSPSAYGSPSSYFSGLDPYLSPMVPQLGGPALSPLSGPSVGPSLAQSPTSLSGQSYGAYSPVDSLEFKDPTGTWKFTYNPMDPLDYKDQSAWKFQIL
Sequence of ETV1 (P50549 whole entry): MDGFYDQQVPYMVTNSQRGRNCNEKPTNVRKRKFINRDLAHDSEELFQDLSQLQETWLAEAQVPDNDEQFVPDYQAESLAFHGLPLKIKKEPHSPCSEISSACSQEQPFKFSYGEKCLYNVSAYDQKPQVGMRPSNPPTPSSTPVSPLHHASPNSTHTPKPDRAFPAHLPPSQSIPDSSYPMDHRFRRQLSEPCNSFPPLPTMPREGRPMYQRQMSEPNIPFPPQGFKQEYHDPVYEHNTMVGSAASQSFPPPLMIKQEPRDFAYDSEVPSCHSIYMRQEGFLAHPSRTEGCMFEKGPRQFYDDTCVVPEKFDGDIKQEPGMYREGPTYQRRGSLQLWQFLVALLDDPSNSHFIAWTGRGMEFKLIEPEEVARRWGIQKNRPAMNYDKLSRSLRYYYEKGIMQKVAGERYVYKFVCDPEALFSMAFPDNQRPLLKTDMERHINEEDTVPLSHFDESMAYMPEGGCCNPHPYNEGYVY

Turning to TTTTCG, the binding signal was 1.23 fold enrichment (6-mer frequency, TF over GST control) in assay [1]; 1.27 fold enrichment (6-mer frequency, TF over GST control) in assay [2]; 1.53 fold enrichment (6-mer frequency, TF over GST control) in assay [3]; 1.11 fold enrichment (6-mer frequency, TF over GST control) in assay [4]; 1.29 fold enrichment (6-mer frequency, TF over GST control) in [5]; 1.08 fold enrichment (6-mer frequency, TF over GST control) in assay [6]. Also, the binding signal in assay [7] is 1.33 fold enrichment (6-mer frequency, TF over GST control); in [8], 1.11 fold enrichment (6-mer frequency, TF over GST control); in [9], 1.28 fold enrichment (6-mer frequency, TF over GST control); in [10], 1.2 fold enrichment (6-mer frequency, TF over GST control); in [11], 1.25 fold enrichment (6-mer frequency, TF over GST control); in [12] it was 1.41 fold enrichment (6-mer frequency, TF over GST control). Also, the binding signal in assay [13] is 1.26 fold enrichment (6-mer frequency, TF over GST control); in assay [14] it was 1.16 fold enrichment (6-mer frequency, TF over GST control); in assay [15], 1.2 fold enrichment (6-mer frequency, TF over GST control); in [16], 1.3 fold enrichment (6-mer frequency, TF over GST control); in assay [17] it was 1.25 fold enrichment (6-mer frequency, TF over GST control); in assay [18], 1.09 fold enrichment (6-mer frequency, TF over GST control).
